Laboratory results: ChEMBL document CHEMBL1157539, “Thousands of chemical starting points for antimalarial lead identification” (Nature, 2010)

Tested on: Plasmodium falciparum
Assay: GSK_TCMDC: Inhibition of Plasmodium falciparum Dd2 in whole red blood cells, using parasite LDH activity as an index of growth. Test compounds present at 2uM
Format: functional

Structure (SMILES) | Inhibition [%]
Cl.O=S(=O)(Nc1cc2c(cc1OCc1ccccc1)CCN(C1CCC1)CC2)c1ccc(-c2ccc(Cl)cc2)cc1 | 12
CN1CCN(c2cc3c(Nc4ccc5c(cnn5Cc5ccccc5)c4)ncnc3cn2)CC1 | 35
O=C(Nc1ccc(OC2CCN(Cc3ccccc3)C2)c(Cl)c1)c1ccsc1.O=C(O)C(F)(F)F (stereo not given) | 75
CC(C)(C)OC(=O)NCC(=O)N(Cc1ccccc1)Cc1ccccc1 | 93
Cc1cccc(Cl)c1S(=O)(=O)N1CCCCC(c2ccc(C(F)(F)F)cc2)=N1 | 100
CC1CCCN(Cc2cc(Cl)cc(Cl)c2O)C1 (stereo not given) | 77
O=C(Nc1cccc(N2CCC(NCc3cnn(-c4cccc(F)c4)c3)CC2)c1)c1ccncc1 | 40
COc1ccc(NC(=O)Nc2ccc(-c3cccc(-c4nc5cccc(C)c5[nH]4)c3)cc2)cc1 | 75
OC(CNc1ccnc(Nc2ccc(Cl)cc2)n1)c1ccc(C(F)(F)F)cc1 (stereo not given) | 94
CC(Oc1ccc(Cl)cc1)C(=O)Nc1cc(C(F)(F)F)ccc1N1CCOCC1 (stereo not given) | 97
O=C(Nc1ccon1)c1cc(-c2cccnc2)nc2ccc(Cl)cc12 | 76
Cc1cccc2nc(-c3ccc(-c4ccc(CN5CCN(CC6CCCN(C)C6)CC5)cc4)s3)[nH]c12.O=C(O)C(F)(F)F (stereo not given) | 99
COc1ccc(N2CCN(CCCN3CCN(C(=O)c4ccc(/C=C/c5ccc(Cl)c(Cl)c5)cc4)CC3)CC2)c(OC)c1.O=C(O)/C=C/C(=O)O | 52
Cc1cc(=O)[nH]c2cc(Nc3ccnc(Nc4cccc(C(N)=O)c4)n3)ccc12.Cl | 98
Cc1ccc(N2C(N)=NC(N)=NC2c2ccccc2)cc1.Cl (stereo not given) | 1
Br.Oc1ccc(CCNCCCCCCNCCc2ccc(Cl)cc2)c(Cl)c1O | 30
CCc1ccc(NC(=O)N(CCCn2ccnc2)Cc2csc(-c3ccc(CNCc4ccccc4)cc3)n2)cc1.O=C(O)C(F)(F)F | 39
O=C(Cc1ccc(NC(=O)c2ccc(O)c(-c3ccc(Cl)c(Cl)c3)c2)cc1)NCCN1CCCCC1 | 63
Cc1ccc(S(=O)(=O)N2CCCN(C(=O)c3cc(-c4ccccc4)[nH]n3)CC2)cc1 | 93
Cc1cc(N[C@@H](Cc2ccccc2)C(=O)NC2CCCC2)nc(Nc2ccccc2)n1.O=C(O)C(F)(F)F | 82

Structure (SMILES) | Inhibition [%]
CS(=O)(=O)CCNCc1nc(-c2ccc3c(Nc4ccc(F)c(O)c4)ccnc3c2)cs1 | 84
Cc1cccc2nc(-c3ccc(-c4cccc(C(=O)NCCc5cn(C)cn5)c4)s3)[nH]c12 | 17
O=C(NCCCCN1CCC(c2ccc(Br)cc2)CC1)c1ccc(NC(=O)c2ccc(Cl)cc2)cc1 | 86
CCC(c1ccccc1)c1nn2c(-c3cccs3)nnc2s1 (stereo not given) | 95
COc1ccccc1CCNc1ncnc2c1[nH]c1ccc(F)cc12 | 68
Cc1n[nH]c2cc(Nc3ccnc(Nc4cccc(CN5CCOCC5)c4)n3)ccc12 | 0
Cn1cnc(CCNC(=O)c2cccc(-c3cccc(-c4nc5cc(C(F)(F)F)ccc5[nH]4)c3)c2)c1 | 45
Br.CC1(C)NC(N)=NC(=N)N1OCCOc1ccc2ccccc2c1 | 96
CN(C)CCCN1C(=O)c2[nH]nc(-c3ccc(Cl)cc3O)c2C1c1ccc(Cl)cc1 (stereo not given) | 15
O=C(NCc1ccc(Cl)cc1)c1ccc(CN2CCCN(CC3CCCCC3)CC2)cc1.O=C(O)C(F)(F)F | 5
Cc1c(C)c2c(c(C)c1O)CC[C@](C)(C(=O)N1CCC(CCN3CCC(c4c[nH]c5ccccc45)CC3)CC1)O2 | 74
O=C(Nc1ccc(OC2CCN(Cc3ccsc3)C2)c(Cl)c1)c1cccs1.O=C(O)C(F)(F)F (stereo not given) | 87
CCCCCCCCNc1c2ccc(Cl)cc2nc2ccc(OC)cc12.Cl | 96
NCC1CCCN1Cc1cccc(-c2ccc(-c3nc4cc(C(F)(F)F)ccc4[nH]3)cc2)c1.O=C(O)C(F)(F)F (stereo not given) | 95
Cc1noc(C)c1-c1cccc(CNCc2cccc(-c3ccc(-c4nc5ccccc5[nH]4)cc3)c2)c1.O=C(O)C(F)(F)F | 76
Cc1cccc2nc(-c3cccc(-c4ccc(NC(=O)NCc5ccccc5)cc4)c3)[nH]c12 | 47
CCc1cn2c3c(cc(C(=O)N[C@@H](Cc4ccccc4)[C@H](O)CNC(C)(C)CCCC(C)C)cc13)N(C)S(=O)(=O)C2.O=CO | 98
Cc1noc(C)c1CN1Cc2ccccc2OC2(CCN(Cc3c[nH]c4cnccc34)CC2)C1.O=C(O)C(F)(F)F | 12
COc1cccc(CCNc2nc(NCc3ccccc3)c3cc(OC)c(OC)cc3n2)c1 | 99
CCc1cn2c3c(cc(C(=O)N[C@@H](Cc4ccccc4)[C@H](O)CNC4CC4)cc13)N(CC)S(=O)(=O)CC2.O=CO | 99
